From PubChem BioAssay (EPA / NIEHS)
Inconclusive results are not listed. The source made the active and inactive calls. The calls were made as follows, unless noted: active = hit-call score of the fitted dose curve at least 0.9, where 1 is the maximum; inactive = score below 0.9.

How the values were obtained:
[1] = biological target: Estrogen receptor (Homo sapiens) (UniProt P03372); experiment: OT_ERa_GFPERaERE_0480: Odyssey Thera (OT) 8-hour HeLa Transcription Induction Assay for Estrogen Receptor (AID 2283381)
Sequence of Estrogen receptor (Homo sapiens) (P03372 whole entry, looked up): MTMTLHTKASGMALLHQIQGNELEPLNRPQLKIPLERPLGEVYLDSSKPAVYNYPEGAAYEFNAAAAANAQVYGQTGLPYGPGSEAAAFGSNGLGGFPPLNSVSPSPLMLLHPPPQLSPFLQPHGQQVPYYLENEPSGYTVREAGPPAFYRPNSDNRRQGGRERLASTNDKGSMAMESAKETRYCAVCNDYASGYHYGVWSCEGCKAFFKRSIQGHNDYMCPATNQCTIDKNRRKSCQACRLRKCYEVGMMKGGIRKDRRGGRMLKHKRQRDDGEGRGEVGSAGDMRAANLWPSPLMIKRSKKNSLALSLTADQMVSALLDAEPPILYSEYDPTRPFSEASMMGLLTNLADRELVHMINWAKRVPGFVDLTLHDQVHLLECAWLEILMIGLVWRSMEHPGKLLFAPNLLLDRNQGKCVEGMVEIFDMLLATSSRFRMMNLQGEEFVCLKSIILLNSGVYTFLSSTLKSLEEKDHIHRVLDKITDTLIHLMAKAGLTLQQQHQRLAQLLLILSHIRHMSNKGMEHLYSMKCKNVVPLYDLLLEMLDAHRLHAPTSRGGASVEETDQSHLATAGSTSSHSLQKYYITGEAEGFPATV
In short: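 HeLa cells expressing GFP reporter under estrogen response element, imaged 8 h after dosing. GFP induction quantified by high-content fluorescence microscopy image analysis; gain of signal fitted versus DMSO.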

[2] = biological target: Retinoic acid receptor RXR-alpha (Homo sapiens) (UniProt P19793); experiment: OT_NURR1_NURR1RXRa_1440: Odyssey Thera (OT) 24-hour HEK293T Protein Complementation Assay for Nurr1/retinoid X receptor (RXR) (AID 2283386; active = hit-call score of the fitted dose curve at least 0.9, where 1 is the maximum)
Sequence of Retinoic acid receptor RXR-alpha (Homo sapiens) (P19793 whole entry, looked up, the tested form may be a part): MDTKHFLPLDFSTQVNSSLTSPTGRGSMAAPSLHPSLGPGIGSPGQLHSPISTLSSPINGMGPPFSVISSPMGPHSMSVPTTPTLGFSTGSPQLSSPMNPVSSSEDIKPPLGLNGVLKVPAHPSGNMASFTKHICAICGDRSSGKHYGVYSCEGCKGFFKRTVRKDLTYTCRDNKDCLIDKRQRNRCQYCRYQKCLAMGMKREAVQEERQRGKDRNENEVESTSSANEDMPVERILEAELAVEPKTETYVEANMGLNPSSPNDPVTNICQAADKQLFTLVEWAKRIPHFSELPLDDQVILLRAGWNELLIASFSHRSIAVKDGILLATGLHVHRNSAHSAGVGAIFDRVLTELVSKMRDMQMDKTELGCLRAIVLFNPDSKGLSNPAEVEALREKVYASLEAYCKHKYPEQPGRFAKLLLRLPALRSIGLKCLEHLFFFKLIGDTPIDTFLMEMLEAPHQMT
In short: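 HEK293T protein-fragment complementation of Nurr1 and RXRα fused to reporter fragments; compounds 24 h. Fluorescence gain from reconstituted reporter fitted versus DMSO.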

[3] = biological target: Peroxisome proliferator-activated receptor gamma (Homo sapiens) (UniProt P37231); experiment: OT_PPARg_PPARgSRC1_0480: Odyssey Thera (OT) 8-hour Protein-Complementation Assay for Peroxisome Proliferator-activated Receptor Gamma / SRC-1 Co-activator (AID 2283387; active = hit-call score of the fitted dose curve at least 0.9, where 1 is the maximum;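 also: nuclear to cytoplasmic split Venus YFP fluorescence ratio reporting PPARg SRC-1 interaction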)
Sequence of Peroxisome proliferator-activated receptor gamma (Homo sapiens) (P37231 whole entry, looked up, the tested form may be a part): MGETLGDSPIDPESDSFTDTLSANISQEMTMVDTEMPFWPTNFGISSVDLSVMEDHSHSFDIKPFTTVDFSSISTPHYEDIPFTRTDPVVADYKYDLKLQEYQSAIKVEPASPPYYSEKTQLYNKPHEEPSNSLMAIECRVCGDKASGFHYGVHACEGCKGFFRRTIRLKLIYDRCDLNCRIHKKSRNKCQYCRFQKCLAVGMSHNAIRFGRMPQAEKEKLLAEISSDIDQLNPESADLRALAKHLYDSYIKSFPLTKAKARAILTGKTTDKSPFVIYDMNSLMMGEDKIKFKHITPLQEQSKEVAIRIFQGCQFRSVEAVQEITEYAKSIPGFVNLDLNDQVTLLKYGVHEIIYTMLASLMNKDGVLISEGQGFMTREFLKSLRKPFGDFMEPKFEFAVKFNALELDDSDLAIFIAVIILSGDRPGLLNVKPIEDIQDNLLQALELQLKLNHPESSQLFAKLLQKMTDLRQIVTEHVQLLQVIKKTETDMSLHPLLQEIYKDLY
In short: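 Protein-fragment complementation in HEK293T: Venus YFP halves (residues 1-158, 159-239, mutated to IFP1/IFP2) fused to PPARg/SRC-1. 8 h exposure; N/C ratio at 488 nm; DMSO negative control.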

[4] = biological target: Peroxisome proliferator-activated receptor gamma (Homo sapiens) (UniProt P37231); experiment: OT_PPARg_PPARgSRC1_1440: Odyssey Thera (OT) 24-hour Protein-Complementation Assay for Peroxisome Proliferator-activated Receptor Gamma/ SRC-1 Co-activator (AID 2283388; active = hit-call score of the fitted dose curve at least 0.9, where 1 is the maximum;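 also: nuclear to cytoplasmic ratio of reconstituted Venus YFP fluorescence in fixed imaged cells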)
In short: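 Cells carrying the PPARg/SRC-1 fragment-complementation reporter receive compound for 24 hours, are fixed and counterstained with Draq5, then imaged. Increased nuclear relative to cytoplasmic YFP fluorescence above DMSO baseline indicates binding activity.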

[5] = biological target: Retinoic acid receptor RXR-alpha (Homo sapiens) (UniProt P19793); experiment: OT_NURR1_NURR1RXRa_0480: Odyssey Thera (OT) 8-hour HEK293T Protein Complementation Assay for Nurr1/retinoid X receptor (RXR) (AID 2283385; active = hit-call score of the fitted dose curve at least 0.9, where 1 is the maximum)
In short: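 HEK293T cells expressing Nurr1 and RXRα fused to reporter fragments (protein-fragment complementation); fluorescence measured 8 h after dosing. Gain of signal fitted relative to DMSO.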

[6] = biological target: Bile acid receptor (Homo sapiens) (UniProt Q96RI1); experiment: OT_FXR_FXRSRC1_0480: Odyssey Thera (OT) 8-hour HEK293T Protein-Complementation Assay for Farnesoid X receptor/SRC-1 Co-activator (AID 2283383; active = hit-call score of the fitted dose curve at least 0.9, where 1 is the maximum)
Sequence of Bile acid receptor (Homo sapiens) (Q96RI1 whole entry, looked up, the tested form may be a part): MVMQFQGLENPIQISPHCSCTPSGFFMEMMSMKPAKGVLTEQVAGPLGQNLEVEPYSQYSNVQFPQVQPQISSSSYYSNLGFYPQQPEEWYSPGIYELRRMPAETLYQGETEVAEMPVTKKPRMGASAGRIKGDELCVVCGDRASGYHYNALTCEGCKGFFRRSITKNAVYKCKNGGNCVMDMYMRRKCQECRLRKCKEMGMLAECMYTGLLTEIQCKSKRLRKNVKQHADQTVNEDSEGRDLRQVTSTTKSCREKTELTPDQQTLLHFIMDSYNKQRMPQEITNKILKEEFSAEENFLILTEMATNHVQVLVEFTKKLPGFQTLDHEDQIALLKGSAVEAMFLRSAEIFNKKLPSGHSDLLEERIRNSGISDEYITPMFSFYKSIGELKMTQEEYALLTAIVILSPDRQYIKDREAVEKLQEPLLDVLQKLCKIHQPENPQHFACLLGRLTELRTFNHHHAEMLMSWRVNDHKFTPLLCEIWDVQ
In short: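 HEK293T protein-fragment complementation assay: FXR and SRC-1 coactivator are fused to reporter fragments, and their interaction restores a fluorescent reporter. Readout was taken 8 h after dosing, with gain of signal fit relative to DMSO.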

[7] = CEETOX_H295R_11DCORT: CeeTox H295R High-throughput Steroidogenesis Assay for 11-Deoxycortisol (11DCORT) (AID 2283432); conditions: actives raise or lower the signal;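 as to AC50: 11-deoxycortisol secreted into the medium measured by LC-MS/MS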
In short: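 Adrenal carcinoma line H295R, run per OECD 456 with minor changes, was forskolin-stimulated (10 uM, 48 h) before a 48 h chemical exposure at 0.1% DMSO. Secreted 11-deoxycortisol was quantified by HPLC-MS/MS.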

[8] = CEETOX_H295R_OHPREG: CeeTox H295R High-throughput Steroidogenesis Assay for OH-Pregnenolone (OHPREG) (AID 2283434); conditions: actives raise or lower the signal
In short: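 Hormone levels in spent medium were measured by tandem mass spectrometry following liquid-liquid extraction. Cells (H295R) had been forskolin-stimulated (10 uM, 48 h) before a 48 h chemical exposure at 0.1% DMSO, with activity fitted in both directions against DMSO.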

[9] = CEETOX_H295R_OHPROG: CeeTox H295R High-throughput Steroidogenesis Assay for OH-Progesterone (OHPROG) (AID 2283435); conditions: actives raise or lower the signal;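 as to AC50: human adrenal H295R cells primed 48 h with 10 µM forskolin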
In short: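 H295R adrenal cells prestimulated 48 h with 10 uM forskolin, then exposed 48 h to chemical (0.1% DMSO final). 17alpha-hydroxyprogesterone in medium quantified by HPLC-MS/MS; bidirectional fit versus DMSO, with MTT viability measured in the same wells.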

[10] = CEETOX_H295R_CORTIC: CeeTox H295R High-throughput Steroidogenesis Assay for Corticosterone (CORTIC) (AID 2283437); conditions: actives raise or lower the signal;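 also: corticosterone secreted into medium quantified by mass spectrometry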;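 as to AC50: human H295R adrenal cells prestimulated with forskolin before chemical exposure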
In short: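 Corticosterone secreted into medium is measured by reverse-phase HPLC with tandem MS following liquid-liquid extraction. Cells are forskolin-stimulated (10 uM, 48 h) before 48 h test exposure; activity fitted in both directions against DMSO.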

[11] = CEETOX_H295R_CORTISOL: CeeTox H295R High-throughput Steroidogenesis Assay for Cortisol (AID 2283438); conditions: actives raise or lower the signal;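 also: cortisol secreted into medium quantified by LC-MS/MS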
In short: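 Forskolin-primed H295R cells (10 uM, 48 h) treated 48 h with test chemical in 0.1% DMSO. Cortisol in medium quantified by MTBE extraction and HPLC-MS/MS; bidirectional fit vs DMSO, MTT viability in same wells.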

[12] = CEETOX_H295R_DOC: CeeTox H295R High-throughput Steroidogenesis Assay for DOC (AID 2283439); conditions: actives raise or lower the signal
In short: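 H295R cells prestimulated 48 h with 10 uM forskolin, then exposed 48 h to test chemical (0.1% DMSO final). Medium 11-deoxycorticosterone measured by HPLC-MS/MS after MTBE extraction; bidirectional fit vs DMSO, viability checked by MTT in same wells.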

[13] = CEETOX_H295R_PROG: CeeTox H295R High-throughput Steroidogenesis Assay for Progesterone (PROG) (AID 2283442); conditions: actives raise or lower the signal;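 as to AC50: human H295R adrenal cells primed with 10 µM forskolin before dosing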
In short: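 Measured analyte is progesterone secreted by H295R cells at 48 h of chemical treatment, following 10 uM forskolin priming. Quantitation used HPLC-MS/MS against a 7-point standard curve; cytotoxicity was checked by MTT absorbance.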

[14] = CEETOX_H295R_ESTRADIOL: CeeTox H295R High-throughput Steroidogenesis Assay for Estradiol (AID 2283440); conditions: actives raise or lower the signal;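 also: estradiol secreted into medium quantified by LC-MS/MS after dansyl derivatisation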
In short: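 Readout is estradiol in conditioned medium, quantified by reverse-phase HPLC-MS/MS against a 7-point standard curve. Cells: H295R, forskolin-stimulated, then dosed 48 h in 0.1% DMSO; activity fitted in both directions relative to DMSO.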

[15] = CEETOX_H295R_ESTRONE: CeeTox H295R High-throughput Steroidogenesis Assay for Estrone (AID 2283441); conditions: actives raise or lower the signal;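 also: estrone secreted into medium measured by LC-MS/MS after dansyl derivatization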;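 as to AC50: human adrenal H295R cells prestimulated with forskolin for two days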
In short: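 H295R cells prestimulated 48 h with 10 uM forskolin, then exposed 48 h to chemicals in 0.1% DMSO final; estrone in medium extracted with MTBE, dansyl-derivatized, quantified by HPLC-MS/MS; bidirectional fitting versus DMSO, viability by MTT.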

[16] = CEETOX_H295R_ANDR: CeeTox H295R High-throughput Steroidogenesis Assay for Androstenedione (ANDR) (AID 2283436); conditions: actives raise or lower the signal
In short: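 Read-out is androstenedione secreted into medium, measured by tandem mass spectrometry after liquid-liquid extraction. Cells were H295R, dosed for 48 h per modified OECD 456; activity fitted in both directions relative to DMSO.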

Measured: AC50

CCN(CCO)CCO
inactive: [1] | [2] | [3] | [4]

O=C(O)COc1ccc(Cl)cc1
inactive: [1] | [5] | [3]

CN(C)C(=S)S
inactive: [5] | [2]

O=c1nc(O)n(Cl)c(=O)n1Cl
inactive: [5] | [2] | [3]

O=C(N[C@H]1CN2CCC1CC2)c1ccc2c(c1)OCCO2
inactive: [5] | [2] | [3]

CN(N=O)C(N)=O
inactive: [5] | [3]

OCCN(CCO)CCO
inactive: [5] | [2]

CCC[CH2][Sn]([CH2]CCC)([CH2]CCC)[CH2]CCC
inactive: [3]

CCOP(=S)(OCC)O/N=C(\C#N)c1ccccc1
active: [6] 32.5 µM | [7] 82.5 µM | [10] 13.8 µM | [11] 87.8 µM | [12] 40.4 µM | [13] 50 µM
inactive: [5] | [2] | [3] | [4] | [8] | [9]

COC(=O)Nc1cccc(OC(=O)Nc2cccc(C)c2)c1
active: [7] 9.94 µM | [8] 4.29 µM | [12] 19.8 µM
not listed: [1] | [6] | [14] | [15] | [16]
inactive: all other assays above

CCCCCCCCCCCCOS(=O)(=O)O
inactive: [5] | [2]

Clc1cccc(Cl)c1Cl
inactive: [5] | [2] | [3] | [4]

O=c1[nH]c(=O)n(Cl)c(=O)n1Cl
inactive: [5] | [2] | [3]

CCOP(=O)(OCC)OC(=CCl)c1ccc(Cl)cc1Cl
inactive: [8]
active: [7] 5.43 µM | [9] 5.16 µM | [10] 5.28 µM | [11] 5.66 µM | [12] 5.48 µM | [13] 5.17 µM

OCCCCO
inactive: [6] | [5] | [2] | [3] | [4]

Nc1ncn[nH]1
inactive: [6] | [2] | [3]

Oc1c(Cl)cc(Cl)cc1Cl
inactive: [8]
active: [9] 66.5 µM | [13] 50 µM

C[C@]12CC[C@@H](O)C[C@@H]1CC[C@@H]1[C@@H]2CC[C@]2(C)C(=O)CC[C@@H]12
active: [9] 1.87 µM | [10] 1.98 µM | [12] 2.64 µM | [13] 3.65 µM
inactive: [7] | [8] | [11]

COc1nn(C(=O)NS(=O)(=O)c2ccccc2OC(F)(F)F)c(=O)n1C
inactive: [5] | [2] | [3]

CC(C)(COCC1CO1)COCC1CO1 (stereo unspecified)
inactive: [7] | [8] | [9] | [10] | [11] | [12] | [14] | [15] | [13]

COc1ccc(N)cc1
inactive: [3] | [7] | [8] | [10] | [11] | [12]
active: [2] 13.8 µM | [9] 31.7 µM | [13] 16.4 µM

Cc1ccccc1OP(=O)(Oc1ccccc1C)Oc1ccccc1C
inactive: [7] | [8] | [9] | [16] | [10] | [11] | [12] | [13]

N#CS
inactive: [2] | [3]

OC(Cc1ccccc1Cl)(Cn1cncn1)C1(Cl)CC1 (stereo unspecified)
inactive: [9] | [12]
active: [7] 11.8 µM | [8] 1.37 µM | [10] 6.94 µM | [11] 6.05 µM | [14] 3.86 µM | [15] 7.74 µM | [13] 6.41 µM

Nc1ccc(N)cc1
inactive: [5] | [2] | [3] | [8] | [9]

O=[N+]([O-])c1ccccc1O
inactive: [2] | [3]

OC(Cc1ccccc1Cl)(Cn1[nH]cnc1=S)C1(Cl)CC1 (stereo unspecified)
inactive: [7] | [8] | [9] | [16] | [10] | [11] | [12] | [13]

Cc1cc(C)cc(C)c1
inactive: [5] | [2] | [8] | [9] | [13]

CC(C)(C)c1ccccc1O
not listed: [1] | [4] | [6] | [14] | [15] | [16]
inactive: all other assays above

COc1ccccc1N
inactive: [2] | [3]

Clc1cccc(Cl)c1
inactive: [2] | [3]
